Our source for the growth values is PubChem BioAssay (NCI).

Some test systems named below: HCT-15 colon; HT29 colon; SNB-75 CNS; SNB-19 CNS; U251 CNS; PC-3 prostate; SK-MEL-5 melanoma; UACC-62 melanoma; LOX IMVI melanoma; SK-MEL-28 melanoma; SK-MEL-2 melanoma; EKVX NSCLC; SN12C renal; UO-31 renal; TK-10 renal; ACHN renal; CAKI-1 renal; A498 renal; CCRF-CEM leukemia; MOLT-4 leukemia.
Assay in all cases: NCI-60 one-dose screen, 48 h (100 = growth as untreated, 0 = no growth, -100 = all killed)
Details in all cases: 10 µM unless noted

Compounds without any hit were thinned out: in the full panel of roughly 83,000, 20% have a hit.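 How to read the values: 0–100, growth inhibition (40 = 60% inhibited); 0, no net growth; -100 to 0, cell death (-40 = 40% of starting cells died; -100 = all dead).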 A number with no mark means an inactive call. Active and inactive are the calls of the source. How the source made its calls: active means growth percent below 10; inactive means the rest.

In the case of `N=c1ccccn1CCO`, the growth in the assay with HCT-15 colon is 87%; in the assay on HT29 colon, 97.3%; with SNB-75 CNS it was 113%; in the assay on SNB-19 CNS, 93.5%; in the assay on U251 CNS, 109%; in the assay on PC-3 prostate it was 92.7%. The growth with SK-MEL-5 melanoma is 104%; in the assay on UACC-62 melanoma, 98.1%; with LOX IMVI melanoma, 104%; in the assay on SK-MEL-28 melanoma, 108%; in the assay on SK-MEL-2 melanoma, 104%; in the assay with EKVX NSCLC, 121%. Also, the growth was 98.1% in the assay on SN12C renal; 85.4% with UO-31 renal; 109% with TK-10 renal; 102% with ACHN renal; 106% in the assay with CAKI-1 renal; 89.9% with A498 renal. Moreover, the growth in the assay with CCRF-CEM leukemia is 102%; with MOLT-4 leukemia, 93.4%.
`COc1ccccc1/C=C1\COc2ccc(O)c(O)c2C1=O`: the growth with HCT-15 colon is -13.3% (active); with HT29 colon, 57.5%; with SNB-75 CNS, 11.6%; in the assay on SNB-19 CNS, 43.7%; with U251 CNS, 15.3%; in the assay with PC-3 prostate, 33.1%. For the same molecule, the growth with SK-MEL-5 melanoma is 41.6%; in the assay on UACC-62 melanoma it was 14.8%; in the assay on LOX IMVI melanoma it was -30.1% (active); in the assay on SK-MEL-28 melanoma, 47.9%; with SK-MEL-2 melanoma, 58.5%; in the assay with EKVX NSCLC it was 71.6%. For the same molecule, the growth was -11% (active) in the assay with SN12C renal; -68.6% (active) with UO-31 renal; 35.2% in the assay on TK-10 renal; 1.49% (active) in the assay with ACHN renal; 31.9% in the assay with CAKI-1 renal; 109% in the assay on A498 renal. Further, the growth was 2.74% (active) in the assay with CCRF-CEM leukemia and -1.1% (active) in the assay on MOLT-4 leukemia.
In the case of `O=C1c2cccc3cccc(c23)C(=O)N1N1C(=O)c2cccc3c(N4CCNCC4)ccc(c23)C1=O`, the growth with HCT-15 colon is 50.6%; in the assay on HT29 colon, 87.3%; in the assay on SNB-75 CNS, 92.2%; in the assay on SNB-19 CNS, 88.5%; with U251 CNS, 86.3%; with PC-3 prostate, 85.1%. Further, the growth is 92.8% with SK-MEL-5 melanoma; 95.7% in the assay on UACC-62 melanoma; 86.5% with LOX IMVI melanoma; 109% with SK-MEL-28 melanoma; 101% in the assay on SK-MEL-2 melanoma; 97.9% in the assay with EKVX NSCLC. Besides, the growth in the assay with SN12C renal is 89.8%; in the assay with UO-31 renal, 71.6%; in the assay on TK-10 renal it was 113%; with ACHN renal, 87.8%; in the assay on CAKI-1 renal it was 92.4%; in the assay with A498 renal it was 75.1%. Moreover, the growth was 19.5% with CCRF-CEM leukemia and 61.5% in the assay on MOLT-4 leukemia.
For the molecule `CCOc1nc(-c2ccccc2)cc2c(O)c(C(=O)N/N=C/c3ccc(N(C)C)cc3)[nH]c(=O)c12`, the growth is 117% with HCT-15 colon; 145% in the assay on HT29 colon; 124% in the assay with SNB-75 CNS; 133% with SNB-19 CNS; 94.7% with U251 CNS; 88.9% in the assay on PC-3 prostate. In addition, the growth in the assay on SK-MEL-5 melanoma was 105%; in the assay with UACC-62 melanoma, 98.2%; with LOX IMVI melanoma, 97.8%; in the assay on SK-MEL-28 melanoma, 98.5%; with SK-MEL-2 melanoma, 78.8%; in the assay on EKVX NSCLC, 97.5%. For the same molecule, the growth was 103% in the assay on SN12C renal; 88.2% with UO-31 renal; 126% with TK-10 renal; 102% in the assay with ACHN renal; 108% in the assay on CAKI-1 renal; 97.3% with A498 renal. Besides, the growth with CCRF-CEM leukemia was 98.1%; in the assay with MOLT-4 leukemia it was 95.1%.
Regarding `CCN(CC)/C([O-])=c1\cccc\c1=C1\N=C(c2ccccc2)N=C1[n+]1ccc(-c2ccccc2)cc1`, the growth in the assay on HCT-15 colon was 101%; in the assay with HT29 colon, 106%; with SNB-75 CNS it was 93.7%; in the assay on SNB-19 CNS, 99.5%; in the assay on U251 CNS, 97.7%; in the assay with PC-3 prostate it was 92.8%. Moreover, the growth with SK-MEL-5 melanoma is 93.8%; in the assay on UACC-62 melanoma, 93.6%; in the assay on LOX IMVI melanoma, 91.6%; in the assay with SK-MEL-28 melanoma, 106%; with SK-MEL-2 melanoma, 78.1%; in the assay on EKVX NSCLC, 93.4%. Besides, the growth in the assay with SN12C renal is 89.5%; with UO-31 renal, 37.1%; in the assay with TK-10 renal, 102%; with ACHN renal it was 95.8%; with CAKI-1 renal, 99.9%; in the assay on A498 renal, 96%. Moreover, the growth in the assay with CCRF-CEM leukemia was 84.6%; in the assay with MOLT-4 leukemia, 88%.
Turning to `Cc1c(C(C)(C)O)cn2ncnc(Oc3ccc(NC(=O)Nc4ccc(Cl)c(C(F)(F)F)c4)cc3)c12`, the growth in the assay with HCT-15 colon is 36.8%; with HT29 colon, 34.6%; in the assay with SNB-75 CNS, 33.8%; in the assay with SNB-19 CNS it was 30.8%; in the assay with U251 CNS it was 31.8%; in the assay with PC-3 prostate it was 21.5%. In addition, the growth with SK-MEL-5 melanoma is 56.2%; with UACC-62 melanoma, 55.5%; with LOX IMVI melanoma, -9.63% (active); in the assay on SK-MEL-28 melanoma, 53.1%; in the assay on SK-MEL-2 melanoma it was 75.9%; with EKVX NSCLC, 30.8%. Also, the growth in the assay on SN12C renal was 44.3%; in the assay on UO-31 renal, 50.9%; with TK-10 renal, 45.9%; in the assay on ACHN renal, 21%; with CAKI-1 renal, 29.2%; in the assay with A498 renal, 11.6%. Further, the growth is 34.1% in the assay on CCRF-CEM leukemia and 18.2% in the assay with MOLT-4 leukemia.
Regarding `COc1ccc(-c2ccc(-c3ccc(C(=N)N)cn3)o2)cc1Cl`, the growth in the assay with HCT-15 colon was 18.7%; in the assay with HT29 colon it was 4.81% (active); in the assay on SNB-75 CNS, 89.3%; in the assay on SNB-19 CNS it was 40%; in the assay on U251 CNS, 0.889% (active); in the assay with PC-3 prostate, 46.1%. The growth with SK-MEL-5 melanoma is 12%; with UACC-62 melanoma, 86.5%; with LOX IMVI melanoma it was -71% (active); in the assay with SK-MEL-28 melanoma, 70.1%; with SK-MEL-2 melanoma, 83.1%; in the assay on EKVX NSCLC, 70.4%. The growth with SN12C renal was 44.5%; in the assay with UO-31 renal, 52.4%; with TK-10 renal, 94.4%; in the assay on ACHN renal, 17.3%; in the assay on CAKI-1 renal, 40.2%; in the assay with A498 renal, 80.5%. Besides, the results for the growth in the assay with CCRF-CEM leukemia and in the assay with MOLT-4 leukemia were -4.6% (active) and 10.7%, respectively.
